The text below walks through data of ChEMBL document CHEMBL2218924, “A broad activity screen in support of a chemogenomic map for kinase signalling research and drug discovery” (Biochem J, 2013).

In this assay the target is Death-associated protein kinase 1 (Homo sapiens) (UniProt P53355). To be noted: at 1 µM.
Death-associated protein kinase 1 (Homo sapiens), sequence (P53355 whole entry, looked up): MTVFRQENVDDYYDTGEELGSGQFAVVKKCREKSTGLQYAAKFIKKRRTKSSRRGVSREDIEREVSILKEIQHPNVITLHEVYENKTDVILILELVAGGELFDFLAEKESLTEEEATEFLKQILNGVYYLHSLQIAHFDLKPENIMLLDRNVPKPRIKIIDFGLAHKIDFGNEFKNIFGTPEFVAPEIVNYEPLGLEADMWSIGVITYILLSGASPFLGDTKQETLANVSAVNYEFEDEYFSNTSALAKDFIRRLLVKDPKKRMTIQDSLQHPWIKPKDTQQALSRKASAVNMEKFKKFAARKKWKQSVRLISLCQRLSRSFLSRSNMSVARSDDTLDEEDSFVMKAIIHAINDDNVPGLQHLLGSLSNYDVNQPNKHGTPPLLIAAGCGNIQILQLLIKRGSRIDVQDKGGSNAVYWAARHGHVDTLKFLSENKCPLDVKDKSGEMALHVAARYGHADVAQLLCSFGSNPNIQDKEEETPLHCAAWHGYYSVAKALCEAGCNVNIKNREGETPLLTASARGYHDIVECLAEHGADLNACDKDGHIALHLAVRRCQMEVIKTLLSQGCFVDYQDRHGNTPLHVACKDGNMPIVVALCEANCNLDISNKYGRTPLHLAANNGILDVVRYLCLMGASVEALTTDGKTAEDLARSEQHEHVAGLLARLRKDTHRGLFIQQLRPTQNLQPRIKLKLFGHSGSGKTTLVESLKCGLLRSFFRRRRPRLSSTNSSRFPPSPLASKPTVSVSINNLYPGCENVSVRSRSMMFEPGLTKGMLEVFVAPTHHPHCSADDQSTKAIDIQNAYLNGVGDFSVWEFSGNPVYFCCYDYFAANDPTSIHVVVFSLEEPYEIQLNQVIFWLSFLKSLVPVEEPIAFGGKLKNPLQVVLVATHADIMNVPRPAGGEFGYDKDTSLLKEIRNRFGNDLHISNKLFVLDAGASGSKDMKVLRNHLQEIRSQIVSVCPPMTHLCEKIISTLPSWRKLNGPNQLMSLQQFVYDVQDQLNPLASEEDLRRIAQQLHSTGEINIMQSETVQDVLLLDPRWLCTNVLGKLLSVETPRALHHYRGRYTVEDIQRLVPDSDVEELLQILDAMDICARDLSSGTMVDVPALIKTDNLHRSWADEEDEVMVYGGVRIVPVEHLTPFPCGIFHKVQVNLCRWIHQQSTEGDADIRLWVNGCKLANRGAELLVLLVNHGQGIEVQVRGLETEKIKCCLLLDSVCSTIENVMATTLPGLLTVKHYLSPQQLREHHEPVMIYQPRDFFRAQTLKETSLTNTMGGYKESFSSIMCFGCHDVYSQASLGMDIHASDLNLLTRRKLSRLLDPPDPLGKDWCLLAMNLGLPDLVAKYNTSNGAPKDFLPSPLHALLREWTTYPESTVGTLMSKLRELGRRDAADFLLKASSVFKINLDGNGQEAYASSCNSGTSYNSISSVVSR

Regarding `O=C(O)/C=C/c1cc(Br)c(Br)c(Br)c1Br`, the residual activity (usually the signal under treatment as a percentage of the control signal) is 86%.

Take `CC(C)(C)n1nc(Cc2cccc3ccccc23)c2c(N)ncnc21`: the residual activity was found to be 86%.

On to `COc1cc2ncnc(Nc3cccc(Cl)c3)c2cc1OC`, for which the residual activity worked out at 104%.

In the case of `CO[C@H]1[C@@H](OC)C[C@H](C)[C@@H](OC)C2=CC(=O)C=C(NC(=O)/C(C)=C/C=C/[C@H](OC)[C@@H](OC(N)=O)/C(C)=C/[C@@H]1C)C2=O`, the residual activity amounted to 96%.

For `Nc1cccc(-c2cc3c(Oc4cccc(O)c4)ncnc3[nH]2)c1`, the residual activity worked out at 89%.

In the case of `O=C1NC(=O)C(c2cn(CCCO)c3ncccc23)=C1c1cnccn1`, the residual activity is 94%.

On to `Cn1sc(=O)n(Cc2ccccc2)c1=O`, for which the residual activity was 80%.

On to `CC(C)N(CCC(=O)c1ccc2ccccc2c1)Cc1ccccc1`, for which the residual activity was determined as 86%.

With `O=c1c2ccccc2[nH]c(=S)n1CCN1CCC(=C(c2ccc(F)cc2)c2ccc(F)cc2)CC1`, the residual activity worked out at 106%.

For the molecule `Cc1nc2cc3nc(-c4cccs4)cnc3cc2n1C`, the residual activity is 94%.

In the case of `Oc1ccc(-c2nc(-c3ccc(F)cc3)c(-c3ccncc3)[nH]2)cc1`, the residual activity stood at 92%.

Consider `COc1cc2nccc(Oc3ccc(NC(=O)Nc4cc(C)on4)c(Cl)c3)c2cc1OC`, for which the residual activity turned out to be 105%.

For the molecule `Ic1cccc(CSc2nnc(-c3ccncc3)o2)c1`, the residual activity was 90%.
